Test results: PubChem BioAssay (NCI)
About 83,000 compounds went through this panel and 20% of them were active in at least one assay; those are over-represented in the sample as a whole.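 Growth was measured after 48 h exposure to one concentration of compound in 96-well plates. Values under 10 count as active.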 A number with no mark means an inactive call. Activity calls are given as the source filed them.

Test system: SK-OV-3 ovarian
Assay: NCI-60 one-dose screen, 48 h (100 = growth as untreated, 0 = no growth, -100 = all killed)
Conditions: 10 µM unless noted

Structure (SMILES)	growth
COc1ccc(/C=C\c2cc(OC)c(OC)c(OC)c2)cc1OCC(=O)Nc1nc2ccc(OC(F)(F)F)cc2s1	48.4%
CC(C)(C)C(=O)OCOP(=O)(NCc1ccccc1)C1CCCN(O)C1=O (centres undefined)	59.7%
O[C@H](CN1CC1)[C@@H](O)CN1CC1	49.5%
Cc1cc(C)c(CBr)c(C)c1	104%
CCOP1(=O)CC(C)=C(Cl)C(P(=O)(OCC)OCC)C1 (centres undefined)	98.8%
CC12CCC3C(CCC4=CC(=O)CCC43CF)C1CCC2=O (centres undefined)	120%
C=C1[C@@H](C)[C@H]2[C@H](Cc3ccccc3)NC(=O)[C@]23[C@@H](O)/C=C/[C@@](C)(O)C(=O)[C@@H](C)C/C=C/[C@H]3[C@@H]1O	38.1%
NC(=O)C(Br)c1ccccc1 (centres undefined)	117%
CCC(=O)Nc1ccc(Cl)c(Cl)c1	104%
CC[C@H](C)[C@@H]1OC(=O)C(C)(C)[C@H](O)[C@H](Cc2ccccc2)OC(=O)[C@H](C(C)C)OC(=O)[C@@H](NC(=O)c2cccc(NC=O)c2O)[C@@H](C)OC1=O	60.7%
NC(=S)c1cn(C2OC(CO)C(O)C2O)c2ncnc(N)c12 (centres undefined)	17%
Nc1ncnc2n[nH]nc12	13.1%
COc1cc(/C=C/[N+](=O)[O-])cc(OC)c1	71.7%
Clc1cccc(NCOOC2(OOCNc3cccc(Cl)c3)CCCCCC2)c1	105%
Brc1ccc2c(c1)c(-c1nc(-c3c[nH]c4ncccc34)cs1)cn2CCN1CCOCC1	84.8%
O=C1C(Cl)=C(N2CCOCC2)C(=O)c2ccccc21	110%
CC1=C(CCCNS(C)(=O)=O)C2=C(C)C3(CC3)[C@@](C)(O)C(=O)C2=C1	-18% (active)
CCN(CCO)C(Cc1ccccc1)c1ccccc1 (centres undefined)	110%
CCCCC1(CCC)C(=O)NC(=S)NC1=O	109%
CC[C@H](C)[C@H](NC(=O)[C@H]1CCCCN1C)C(=O)N(C)[C@H](CC(=O)c1nc(C(=O)N[C@@H](Cc2ccccc2)C[C@H](C)C(=O)O)cs1)C(C)C	91.5%

Test system: IGROV1 ovarian
Assay: as above
Conditions: 10 µM unless noted

Structure (SMILES)	growth
CCOC(=O)CCC(NC(=O)C(Cc1ccc(N(CCCl)CCCl)cc1)NC=O)C(=O)OCC (centres undefined)	67.2%
COC(=O)[C@@H](C)C[C@H](Cc1ccccc1)NC(=O)c1nc([C@@H](C[C@H](C(C)C)N(C)C(=O)[C@@H](NC(=O)[C@H]2CCCCN2C)C(C)C)OC(C)=O)sc1C(C)C	19.8%
CCCC(C)C1(CC)C(=O)NC(=O)N(C)C1=O (centres undefined)	96.6%
C=CCCCCCCCCC(=O)[O-].C=CCCCCCCCCC(=O)[O-].[Zn+2]	105%
COc1ccc(C(O)(C(=O)O)c2ccc(OC)cc2)cc1	87.5%
Nc1c(F)cc(-c2nc3cc(F)ccc3[se]2)cc1F	19.5%
CC(=O)O[C@@H]1CC[C@]2(C)[C@H]3CC[C@]4(C)C(=O)CC[C@H]4[C@@H]3C[C@@H]3SC(N)=N[C@@]32C1	67.3%
N#CC1(C#N)C(c2ccc(N(CCCl)CCCl)cc2)OC23CCCCC2C1(C#N)C(=N)O3 (centres undefined)	77%
CCCCNC(c1ccc(Cl)cc1)C(O)c1ccc(Cl)cc1 (centres undefined)	27%
CCOC(=O)[C@@H](C)C[C@H](Cc1ccccc1)NC(=O)c1csc([C@@H](C[C@H](C(C)C)N(C)C(=O)[C@H](CC)NC(=O)[C@H]2CCCCN2C)OC(C)=O)n1	22.6%
C[Se]C(=O)c1ccccc1OC(C)=O	46.1%
ClC1=C(Cl)C(Cl)(C2(Cl)C(Cl)=C(Cl)C(Cl)=C2Cl)C(Cl)=C1Cl	-33.3% (active)
CN[C@@]1(c2ccccc2Cl)CCCC[C@@H]1NCC1CCCO1 (some centres undefined)	102%
CC(=O)O[C@H]1CC[C@H]2[C@@H]3CC=C4c5nc(-c6ccccc6)sc5CC[C@]4(C)[C@H]3CC[C@]12C	97.2%
N#CC1(c2ccccc2)CCN(Cc2ccccc2)CC1	115%
COc1ccc(/C=C\c2cc(OC)c(OC)c(OC)c2)cc1OCC(=O)Nc1nc2ccc(OC(F)(F)F)cc2s1	30.3%
CC(C)(C)C(=O)OCOP(=O)(NCc1ccccc1)C1CCCN(O)C1=O (centres undefined)	19.4%

Structure (SMILES)	growth
O[C@H](CN1CC1)[C@@H](O)CN1CC1	93.9%
Cc1cc(C)c(CBr)c(C)c1	99.2%
CC12CCC3C(CCC4=CC(=O)CCC43CF)C1CCC2=O (centres undefined)	62.4%
C=C1[C@@H](C)[C@H]2[C@H](Cc3ccccc3)NC(=O)[C@]23[C@@H](O)/C=C/[C@@](C)(O)C(=O)[C@@H](C)C/C=C/[C@H]3[C@@H]1O	70.5%
NC(=O)C(Br)c1ccccc1 (centres undefined)	80.3%
CCC(=O)Nc1ccc(Cl)c(Cl)c1	104%
CC[C@H](C)[C@@H]1OC(=O)C(C)(C)[C@H](O)[C@H](Cc2ccccc2)OC(=O)[C@H](C(C)C)OC(=O)[C@@H](NC(=O)c2cccc(NC=O)c2O)[C@@H](C)OC1=O	53.6%
NC(=S)c1cn(C2OC(CO)C(O)C2O)c2ncnc(N)c12 (centres undefined)	0.391% (active)
Nc1ncnc2n[nH]nc12	52.2%
COc1cc(/C=C/[N+](=O)[O-])cc(OC)c1	9.88% (active)
Clc1cccc(NCOOC2(OOCNc3cccc(Cl)c3)CCCCCC2)c1	7.21% (active)
Brc1ccc2c(c1)c(-c1nc(-c3c[nH]c4ncccc34)cs1)cn2CCN1CCOCC1	29.5%
O=C1C(Cl)=C(N2CCOCC2)C(=O)c2ccccc21	-47.2% (active)
CC1=C(CCCNS(C)(=O)=O)C2=C(C)C3(CC3)[C@@](C)(O)C(=O)C2=C1	-2.43% (active)
CCN(CCO)C(Cc1ccccc1)c1ccccc1 (centres undefined)	97.4%
CCCCC1(CCC)C(=O)NC(=S)NC1=O	87.9%
CC[C@H](C)[C@H](NC(=O)[C@H]1CCCCN1C)C(=O)N(C)[C@H](CC(=O)c1nc(C(=O)N[C@@H](Cc2ccccc2)C[C@H](C)C(=O)O)cs1)C(C)C	76.5%
